From PubChem BioAssay AID1159580 (chemical genetic matrix, 2015)
About 2,000 (36%) of roughly 5,500 compounds were called active. About 18% were inconclusive and are not listed. Rule as the data show it: active = normalized growth mostly below about 0.91 (no sharp cut-off); inconclusive = no clear call, values can overlap the other calls; inactive = mostly above about 0.92. This is one part of the list.

Assay: chemical genetic growth profiling, strain panel (AID 1159580);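 also: tested at 20 µM; growth read once vehicle control cultures reached saturation at 30 °C; 1 = growth at the plate median or of vehicle wells; lower values mean less growth of the strain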
Conditions: growth OD

SMILES: C#C[C@]1(O)CCC2C3CCC4=Cc5oncc5C[C@]4(C)C3CC[C@@]21C (some centres not stated)
- normalized growth (S. cerevisiae deletion strains, locus YJR066W, strain TOR1, stronger effect = lower value): 0.956 (inactive)
- normalized growth (S. cerevisiae deletion strains, locus YKL009W, strain mrt4, stronger effect = lower value): 0.954 (inactive)
- normalized growth (S. cerevisiae deletion strains, locus YKL068W, stronger effect = lower value): 0.922 (active)
- normalized growth (S. cerevisiae deletion strains, locus YKL085W, strain MDH1 (second series), stronger effect = lower value): 0.889 (active)
- normalized growth (S. cerevisiae deletion strains, locus YKL085W, strain MDH1, stronger effect = lower value): 0.889 (active)
- normalized growth (S. cerevisiae deletion strains, locus YKL160W, strain elf1, stronger effect = lower value): 0.925 (inactive)
- normalized growth (S. cerevisiae deletion strains, locus YKR001C, strain vps1, stronger effect = lower value): 0.831 (active)
- normalized growth (S. cerevisiae deletion strains, locus YKR026C, strain gcn3, stronger effect = lower value): 0.948 (inactive)
- normalized growth (S. cerevisiae deletion strains, locus YKR091W, strain srl3, stronger effect = lower value): 0.964 (inactive)
- normalized growth (S. cerevisiae deletion strains, locus YLL001W, strain dnm1, stronger effect = lower value): 0.921 (inactive)
- normalized growth (S. cerevisiae deletion strains, locus YLL026W, stronger effect = lower value): 0.94 (inactive)
- normalized growth (S. cerevisiae deletion strains, locus YLL041C, strain sdh2, stronger effect = lower value): 0.961 (inactive)
- normalized growth (S. cerevisiae deletion strains, locus YLR027C, strain aat2, stronger effect = lower value): 0.911 (active)
- normalized growth (S. cerevisiae deletion strains, locus YLR039C, strain RIC1, stronger effect = lower value): 0.574 (active)
- normalized growth (S. cerevisiae deletion strains, locus YLR058C, strain SHM2, stronger effect = lower value): 0.898 (inactive)
- normalized growth (S. cerevisiae deletion strains, locus YLR102C, strain apc9, stronger effect = lower value): 0.949 (inactive)
- normalized growth (S. cerevisiae deletion strains, locus YLR113W, strain HOG1, stronger effect = lower value): 0.95 (inactive)
- normalized growth (S. cerevisiae deletion strains, locus YLR221C, strain rsa3, stronger effect = lower value): 0.957 (inactive)
- normalized growth (S. cerevisiae deletion strains, locus YLR258W, strain gsy2, stronger effect = lower value): 0.955 (inactive)
- normalized growth (S. cerevisiae deletion strains, locus YLR262C, strain YPT6 (second series), stronger effect = lower value): 0.792 (active)
- normalized growth (S. cerevisiae deletion strains, locus YLR262C, strain YPT6, stronger effect = lower value): 0.565 (active)
- normalized growth (S. cerevisiae deletion strains, locus YLR268W, strain sec22, stronger effect = lower value): 0.838 (active)
- normalized growth (S. cerevisiae deletion strains, locus YLR320W, strain mms22, stronger effect = lower value): 0.914 (inactive)
- normalized growth (S. cerevisiae deletion strains, locus YLR330W, strain CHS5, stronger effect = lower value): 0.902 (active)
- normalized growth (S. cerevisiae deletion strains, locus YLR342W, strain FKS1 (second series), stronger effect = lower value): 0.926 (inactive)
- normalized growth (S. cerevisiae deletion strains, locus YLR342W, strain FKS1, stronger effect = lower value): 0.875 (active)
- normalized growth (S. cerevisiae deletion strains, locus YLR357W, strain rsc2, stronger effect = lower value): 0.944 (inactive)
- normalized growth (S. cerevisiae deletion strains, locus YLR370C, strain arc18, stronger effect = lower value): 0.975 (inactive)
- normalized growth (S. cerevisiae deletion strains, locus YLR371W, strain rom2, stronger effect = lower value): 0.852 (active)
- normalized growth (S. cerevisiae deletion strains, locus YLR384C, strain iki3, stronger effect = lower value): 0.958 (inactive)
- normalized growth (S. cerevisiae deletion strains, locus YLR418C, strain cdc73, stronger effect = lower value): 0.645 (active)
- normalized growth (S. cerevisiae deletion strains, locus YML016C, strain PPZ1, stronger effect = lower value): 0.935 (inactive)
- normalized growth (S. cerevisiae deletion strains, locus YML032C, strain rad52, stronger effect = lower value): 0.928 (inactive)
- normalized growth (S. cerevisiae deletion strains, locus YML120C, strain ndi1, stronger effect = lower value): 0.924 (inactive)
- normalized growth (S. cerevisiae deletion strains, locus YML124C, strain tub3, stronger effect = lower value): 0.92 (active)
- normalized growth (S. cerevisiae deletion strains, locus YMR058W, strain fet3, stronger effect = lower value): 0.938 (inactive)
- normalized growth (S. cerevisiae deletion strains, locus YMR078C, strain ctf18, stronger effect = lower value): 0.923 (inactive)
- normalized growth (S. cerevisiae deletion strains, locus YMR125W, strain sto1, stronger effect = lower value): 0.94 (inactive)
- normalized growth (S. cerevisiae deletion strains, locus YMR129W, stronger effect = lower value): 0.959 (inactive)
- normalized growth (S. cerevisiae deletion strains, locus YMR205C, strain PFK2, stronger effect = lower value): 0.92 (inactive)
- normalized growth (S. cerevisiae deletion strains, locus YMR223W, strain ubp8, stronger effect = lower value): 0.953 (inactive)
- normalized growth (S. cerevisiae deletion strains, locus YMR231W, strain pep5, stronger effect = lower value): 0.965 (inactive)
- normalized growth (S. cerevisiae deletion strains, locus YMR263W, strain SAP30, stronger effect = lower value): 0.926 (inactive)
- normalized growth (S. cerevisiae deletion strains, locus YMR307W, strain GAS1, stronger effect = lower value): 0.73 (inactive)
- normalized growth (S. cerevisiae deletion strains, locus YNL067W, strain RPL9B, stronger effect = lower value): 0.927 (inactive)
- normalized growth (S. cerevisiae deletion strains, locus YNL071W, strain lat1, stronger effect = lower value): 0.841 (active)
- normalized growth (S. cerevisiae deletion strains, locus YNL183C, strain NPR1, stronger effect = lower value): 0.95 (inactive)
- normalized growth (S. cerevisiae deletion strains, locus YNL209W, strain ssb2, stronger effect = lower value): 0.991 (inactive)
- normalized growth (S. cerevisiae deletion strains, locus YNL233W, strain BNI4, stronger effect = lower value): 0.843 (active)
- normalized growth (S. cerevisiae deletion strains, locus YNL248C, strain rpa49, stronger effect = lower value): 0.982 (inactive)
- normalized growth (S. cerevisiae deletion strains, locus YNL250W, strain rad50, stronger effect = lower value): 0.928 (inactive)
- normalized growth (S. cerevisiae deletion strains, locus YNL271C, strain bni1, stronger effect = lower value): 0.908 (active)
- normalized growth (S. cerevisiae deletion strains, locus YNL298W, strain CLA4, stronger effect = lower value): 0.953 (inactive)
- normalized growth (S. cerevisiae deletion strains, locus YNL307C, strain MCK1, stronger effect = lower value): 0.759 (active)
- normalized growth (S. cerevisiae deletion strains, locus YNL322C, strain KRE1 (second series), stronger effect = lower value): 0.945 (inactive)
- normalized growth (S. cerevisiae deletion strains, locus YNR049C, strain mso1, stronger effect = lower value): 0.961 (inactive)
- normalized growth (S. cerevisiae deletion strains, locus YNR052C, strain pop2, stronger effect = lower value): 0.956 (inactive)
- normalized growth (S. cerevisiae deletion strains, locus YOL012C, strain htz1): 0.535 (inactive)
- normalized growth (S. cerevisiae deletion strains, locus YOL147C, strain pex11, stronger effect = lower value): 0.899 (active)
- normalized growth (S. cerevisiae deletion strains, locus YOR001W, strain rrp6, stronger effect = lower value): 0.972 (inactive)
- normalized growth (S. cerevisiae deletion strains, locus YOR061W, strain CKA2, stronger effect = lower value): 0.904 (inactive)
- normalized growth (S. cerevisiae deletion strains, locus YOR069W, strain VPS5, stronger effect = lower value): 0.955 (inactive)
- normalized growth (S. cerevisiae deletion strains, locus YOR070C, strain gyp1, stronger effect = lower value): 0.975 (inactive)
- normalized growth (S. cerevisiae deletion strains, locus YOR080W, strain dia2, stronger effect = lower value): 0.957 (inactive)
- normalized growth (S. cerevisiae deletion strains, locus YOR083W, strain WHI5, stronger effect = lower value): 0.941 (inactive)
- normalized growth (S. cerevisiae deletion strains, locus YOR106W, strain vam3, stronger effect = lower value): 0.963 (inactive)
- normalized growth (S. cerevisiae deletion strains, locus YOR136W, strain idh2, stronger effect = lower value): 0.922 (inactive)
- normalized growth (S. cerevisiae deletion strains, locus YOR144C, strain elg1, stronger effect = lower value): 0.914 (active)
- normalized growth (S. cerevisiae deletion strains, locus YOR184W, strain ser1, stronger effect = lower value): 0.59 (active)
- normalized growth (S. cerevisiae deletion strains, locus YOR231W, strain MKK1, stronger effect = lower value): 0.988 (inactive)
- normalized growth (S. cerevisiae deletion strains, locus YOR265W, strain rbl2, stronger effect = lower value): 0.966 (inactive)
- normalized growth (S. cerevisiae deletion strains, locus YOR270C, strain vph1, stronger effect = lower value): 0.824 (inactive)
- normalized growth (S. cerevisiae deletion strains, locus YOR290C, strain snf2, stronger effect = lower value): 1 (inactive)
- normalized growth (S. cerevisiae deletion strains, locus YOR316C, strain cot1, stronger effect = lower value): 0.925 (inactive)
- normalized growth (S. cerevisiae deletion strains, locus YPL051W, strain arl3, stronger effect = lower value): 0.945 (inactive)
- normalized growth (S. cerevisiae deletion strains, locus YPL055C, strain LGE1, stronger effect = lower value): 0.75 (active)
- normalized growth (S. cerevisiae deletion strains, locus YPL078C, strain atp4, stronger effect = lower value): 0.902 (inactive)
- normalized growth (S. cerevisiae deletion strains, locus YPL106C, strain sse1, stronger effect = lower value): 0.984 (inactive)
- normalized growth (S. cerevisiae deletion strains, locus YPL240C, strain hsp82, stronger effect = lower value): 0.967 (inactive)
- normalized growth (S. cerevisiae deletion strains, locus YPL241C, strain CIN2, stronger effect = lower value): 0.931 (inactive)
- normalized growth (S. cerevisiae deletion strains, locus YPL256C, strain CLN2, stronger effect = lower value): 0.975 (inactive)
- normalized growth (S. cerevisiae deletion strains, locus YPR119W, strain clb2, stronger effect = lower value): 0.915 (active)
- normalized growth (S. cerevisiae deletion strains, locus YPR141C, strain kar3, stronger effect = lower value): 0.895 (active)
- normalized growth (S. cerevisiae deletion strains, locus YPR163C, strain tif3, stronger effect = lower value): 0.877 (active)
- normalized growth (S. cerevisiae deletion strains, locus YPR167C, strain met16, stronger effect = lower value): 0.926 (inactive)
- normalized growth (S. cerevisiae deletion strains, strain wtn01, stronger effect = lower value): 0.887 (active)
- normalized growth (S. cerevisiae strains, strain wild type, stronger effect = lower value): 0.911 (inactive)
